Data reported in the supplement of paper PMC6555819.

Experiments:
Assay in all cases: PBM binding z-score (relative to random genomic background probes); higher = stronger binding; sequences stand for … in GC…GCGATTGACAGCGTAGAATGAAGG
[1] = tested on: RARb homodimer (NR concentration 270 nM)
Outline: (§1)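 Ligand-free nuclear receptor dimers were bound for 1 h to custom Agilent 4×180K protein-binding microarrays. Detection used antibodies against each partner (one per run). Binding z-scores rest on regression-normalized fluorescence, with random background probes as the reference.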

[2] = tested on: RARg:RXRa (NR concentration 270 nM, RXRa partner concentration 90 nM)
Outline: as §1

[3] = tested on: RARg homodimer (NR concentration 270 nM)
Outline: as §1

[4] = tested on: RXRa DBDmut IVT, anti-RXR (DBD mutation: RXRa K156A/R161A, NR concentration 90 nM)
Outline: as §1

[5] = tested on: RXRa homodimer (NR concentration 180 nM)
Outline: as §1

[6] = tested on: THRa:RXRa (NR concentration 90 nM, RXRa partner concentration 90 nM)
Outline: as §1

[7] = tested on: THRa homodimer (NR concentration 90 nM)
Outline: as §1

[8] = tested on: VDR homodimer (NR concentration 270 nM)
Outline: as §1

Sequence | PBM binding z-score [1] | PBM binding z-score [2] | PBM binding z-score [3] | PBM binding z-score [4] | PBM binding z-score [5] | PBM binding z-score [6] | PBM binding z-score [7] | PBM binding z-score [8]
TGCCAAAGTTCAAAGGTAACGTAAGTATCCACAC | 3.8 | 6.37 | 6.18 | 4.65 | 7.16 | 3.44 | -0.0439 | 5.01
CCTTACGGGTCACGAGGTAATAGCACGACGAGCG | 3.32 | 5.87 | 5.34 | 1.67 | 6.56 | 3.52 | 0.849 | 0.979
AGTCAAAGTTCAGGACGAGGAAACGTAAAGCACG | 2.85 | 4.29 | 4.75 | 2.81 | 3.17 | 2.42 | 0.288 | 1.64
CCTACTGGGCCAAAAAGGTCATTCATGCCGATAA | 4.58 | 5.14 | 5.18 | 0.771 | 6.01 | 3.24 | 0.431 | 3.01
CCTTACGGGTCACACCAGGTTATAGCATCGGAGT | 3.26 | 4.99 | 4.64 | 1.32 | 5.18 | 5.22 | 0.963 | 1.61
CCTACTGGGCCAAAGGTCATTAATTCCAATGCTC | 4.19 | 5.3 | 4.49 | 1.34 | 6.16 | 3.01 | 0.695 | 2.77
CAGCCTAGGTCAGGGCCAGAATAGGAGGAACGTT | 2.24 | 2.81 | 3.54 | -0.145 | 1.6 | 1.84 | 0.0772 | -0.324
AGAATGAGGTTATACGTAGATGAGGGAAGAAAGT | 0.964 | 1.74 | 1.17 | 1.8 | 2.24 | 2.26 | 0.843 | 0.924
CTCGAAAGGTCGCTTGAGGTGAGTATACGGATAA | 2.86 | 3.95 | 3.9 | 1.89 | 3.66 | 5.16 | 1.09 | 0.912
TCTAGCCGGCCAGAGGGTCACTCAAGAGGTACGG | 2.6 | 2.42 | 2.26 | -0.0421 | 2.31 | 1.44 | -0.64 | -0.169
CCGACTGGGGCAAACGTTACCATACTCAGTACGA | 0.0694 | 0.309 | 0.456 | 0.618 | 0.251 | -0.227 | -0.206 | -0.371
TCTTGTAGATCAACAGGAGGTTTAGAAAGATCGA | -0.821 | -0.145 | -0.083 | 0.348 | -0.0846 | -0.426 | -0.597 | -0.584
ACTAGCAGGCCAAGGGTAACTCAAGATTAGTCCG | 0.76 | 0.469 | 0.734 | -0.0114 | 0.59 | 0.54 | -0.321 | -0.349
AGGATGAGGTTATTAAGATCAGGGAATTGCGGTC | 1.49 | 1.41 | 1.1 | 1.78 | 1.9 | 2.24 | 1.47 | 1.97
CCGACTGGGGCAATGTTACCATAACGCACAGCCA | -0.131 | 0.0448 | 0.359 | -0.0343 | -0.0938 | -0.53 | -0.342 | -0.569
CCGACTGGGGCATCAGGTTACCATAAGCCAGCCC | 0.867 | 0.461 | 0.586 | -0.734 | 0.214 | 0.994 | 0.484 | -0.423
TCTATTCGTTGAAGGGCAACCGACGAGTCCGTTT | 1.39 | 0.744 | 0.769 | 1.49 | 0.993 | 0.507 | 0.017 | 1.27
ATAGGTAGGTTACATCCGGGTCATTCAGGCTATG | 2.84 | 3.6 | 2.45 | 0.326 | 2.96 | 3.77 | 2.45 | 3.59
AGAATGAGGTTACCAAAGATCAAGGAAACGCTTG | 0.992 | 2.37 | 1.88 | 1.13 | 2.85 | 3.03 | 0.74 | 0.375

Sequence | PBM binding z-score [1] | PBM binding z-score [2] | PBM binding z-score [3] | PBM binding z-score [4] | PBM binding z-score [5] | PBM binding z-score [6] | PBM binding z-score [7] | PBM binding z-score [8]
ACAGACAGGTGATGAAGGTAATTCAGGCTATCAT | -0.0158 | 0.139 | 0.241 | -0.19 | 0.13 | 0.514 | 0.165 | -0.369
ACTATTAGTTGACTTAGGGCTACCGATACGACGC | -0.0045 | 0.457 | 0.61 | 0.644 | 0.257 | 1.21 | 0.349 | 0.385
CCTAGTTGGTCAAGGTCATACACGCTATAGGTAC | 4.18 | 4.12 | 4.33 | 2.53 | 4.46 | 4.03 | 3.75 | 4.48
TTACCAAGGTGATGGTCGTTGATCCCTCTGTAGA | 0.0776 | -0.376 | -0.245 | -0.261 | 0.284 | 0.769 | 0.35 | -0.232
CAGCCTAGGACAGGGCCAGTATAGGAGGAACGTT | -0.1 | -0.205 | 0.0959 | -0.669 | -0.283 | 0.127 | -0.164 | -0.467
ATCGAAAGGTCGAAGGTGAGGATACCCACCCGAA | 2.56 | 4.41 | 3.84 | 0.413 | 5.16 | 3.1 | 1.1 | 0.293
CCTCGGAAGACAGAAGGTCAGAGCTGTCCGCTTT | 3.01 | 2.34 | 2.32 | 0.101 | 1.83 | 1.56 | -0.133 | 0.00286
TCTTGTAGATCACAGGTTAAGAAAGCCGAAGCCT | 0.0208 | 0.222 | 0.135 | 0.557 | 0.811 | 0.341 | -0.442 | -0.219
TCGAGTAGGTTACCAATGGGGCTTTCAGCTTTCT | 0.0343 | 0.0207 | 0.23 | 0.35 | 0.16 | -0.122 | -0.536 | -0.784
AGTCAAAGTTCAGGACGAGGGAACGTAAAGCACG | 2.88 | 4.2 | 4.74 | 3.07 | 2.87 | 2.44 | 0.19 | 1.74
TCATATAGGTAAACGGGTGAAAGTCCGTAAGTTA | 0.485 | 0.423 | 0.128 | 1.05 | 1.03 | 0.421 | -0.157 | 0.053
CTCGAAAGGTCGGTTGAGGTGAGTATACGGATAA | 2.15 | 2.63 | 2.54 | 0.556 | 1.95 | 5.09 | 1.33 | 0.68
CCAGACAGGTCAGAAGGTAACTCAGCCTCGATTA | 2.66 | 3.85 | 3.63 | 1.34 | 2.61 | 1.39 | 0.239 | 0.366
CCAACTGGGCCAAGGTCATTGATCAGTCAAAGCA | 3.25 | 3.49 | 2.52 | 1.67 | 3.17 | 3.45 | 2.23 | 2.57
TGGCCTAGGTCAGATCGGGCCAGTATACGCTATA | 1.79 | 2.62 | 4.12 | -0.787 | 1.19 | 3.53 | -0.553 | -0.622
TGTCGAAGTTCAAAGGTAACGTAAGTATCCACAC | 2.43 | 4.25 | 3.04 | 3.6 | 5.18 | 2.81 | -0.0887 | 2.72
AATACAGGCTCATCGTAGGCCAGAGTACGCACAG | 0.104 | -0.0529 | 0.066 | -0.472 | -0.0365 | 0.0323 | -0.199 | 0.118
CCTACTGGGCCAAAAAGGTCATTAATGCCGATAA | 4.32 | 4.16 | 3.68 | 0.627 | 4.26 | 2.91 | 0.449 | 2.2
GCGACTGGGGCATCAGCAGCTTACCATAACTTAA | -0.217 | -0.328 | -0.193 | 0.178 | -0.47 | -0.225 | -0.422 | -0.429

Sequence | PBM binding z-score [1] | PBM binding z-score [2] | PBM binding z-score [3] | PBM binding z-score [4] | PBM binding z-score [5] | PBM binding z-score [6] | PBM binding z-score [7] | PBM binding z-score [8]
GGAACGAGGGCATTCGAGTTGATACCATGGCGAT | 0.873 | 1.26 | 1.46 | 3.31 | 0.823 | 3.34 | -0.337 | 3.45
CGTCCAAGGTCAATGCTTGGTCAGTGAAAGCATT | 4.25 | 6.01 | 6.27 | 3.51 | 4.89 | 3.82 | 2.24 | 2.49
CCTACTGGGCCACGAAGGGTCATTGATTCAGTGA | 3.41 | 2.96 | 2.73 | -0.323 | 2.86 | 3 | -0.121 | 1.53
CCTACTGGGCCACAGGTCATTGATTCCAATGCTC | 2.48 | 2.14 | 1.94 | 0.14 | 2.23 | 1.54 | 0.651 | 1.13
CAAACTAGGTCACAGAGGTCAGAGTCCGTGCGTA | 5.34 | 6.58 | 7.37 | 3.02 | 6.43 | 4.37 | 2.49 | 4.93
CTCGAAAGGTCGGTTGAGGTGAGCATACGGATAA | 2.57 | 3.04 | 2.99 | 0.598 | 2.33 | 5.04 | 1.56 | 0.64
CCGAGTATGTTATGGGGCATTCAGGCAACGGTGA | 0.485 | 0.112 | 0.276 | 0.833 | 0.294 | 0.302 | 0.125 | 0.00991
ATCGAAAGGTCGTGAGATGAGTATACAGAAAGGC | 2.35 | 4.27 | 3.47 | 0.915 | 5.21 | 2.19 | -0.531 | 0.66
ACAGACAGGTGAAGAAGGTAACTCAGGCTATCAT | 0.685 | 0.696 | 0.885 | -0.215 | 0.527 | 1.32 | 0.0297 | -0.131
CCTACTGGGCCAAAAAGGTCCTTGATGCCGATAA | 0.795 | -0.28 | -0.148 | -0.722 | -0.259 | -0.265 | -0.242 | -0.393
AGAACGAGGGCAATGAGTCGATAGCACGGGTGGC | 0.763 | 1.02 | 1.4 | 1.75 | 0.683 | 0.527 | -0.542 | 1.17
CCTACTGGGCCAAAAAGGTTATTGATGCCGATAA | 1.36 | 0.788 | 0.644 | -0.387 | 1.03 | 0.617 | -0.462 | 0.00157
ATCGCAAGGTCGAGGTGAGTATAGAGAAAGGGAA | 1.76 | 2.55 | 2.56 | 0.563 | 2.35 | 2.62 | 0.694 | 0.322
ATCGAAAGGTCGACGAGGTGATTATACACCGTTT | 2.78 | 4.21 | 3.9 | 1.34 | 4.35 | 3.58 | 0.498 | 1.54
GGAACGGGGGCAAAGTTGATAGCATCTGTCGACG | 2.04 | 3.72 | 2.45 | 3.44 | 3.61 | 2.65 | 0.962 | 3.49
CCTACTGGGCCACGATAGGTCATTGATTCAGTGA | 2.93 | 2.17 | 2.17 | -0.409 | 1.92 | 2 | -0.0133 | 0.0413
ATATTTAGGTTATCGGGTCATTCAGTTTGCGCAT | 3.44 | 3.54 | 2.82 | 1.92 | 3.57 | 3.62 | 3.93 | 4.95
ATATGTACGTTATCGGGTCATTCAGTTTGCGCAT | 2.25 | 2.06 | 1.64 | 1.78 | 2.34 | 3.26 | 2.69 | 4.2
